Measured values: PubChem BioAssay AID485272 (The Scripps Research Institute Molecular Screening Center, 2010)
Hit rate of the full screen: of about 330,000 compounds, about 1,300 (0.39%) were called active. The list comes from a sample in which actives are over-represented; it also holds similar structures and randomly drawn compounds. A number with no mark means an inactive call.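 Rule for the calls: active = percent inhibition above a cutoff equal to the mean of all tested compounds plus 3 SD (cut at about 15% in these data); inactive = the rest.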

target: Protein-arginine deiminase type-4 (Homo sapiens) (UniProt Q9UM07); assay: protein arginine deiminase 4 enzyme blockade – biochemical, fluorescence polarization, 1536-well format, primary screen (AID 485272); conditions: recombinant PAD4, RCA probe fluorescence polarization; at 6.36 µM; stronger effect = higher value;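 note: 0% = PAD4 with RCA probe and DMSO and 100% = probe without PAD4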
Sequence (Q9UM07 whole entry, looked up): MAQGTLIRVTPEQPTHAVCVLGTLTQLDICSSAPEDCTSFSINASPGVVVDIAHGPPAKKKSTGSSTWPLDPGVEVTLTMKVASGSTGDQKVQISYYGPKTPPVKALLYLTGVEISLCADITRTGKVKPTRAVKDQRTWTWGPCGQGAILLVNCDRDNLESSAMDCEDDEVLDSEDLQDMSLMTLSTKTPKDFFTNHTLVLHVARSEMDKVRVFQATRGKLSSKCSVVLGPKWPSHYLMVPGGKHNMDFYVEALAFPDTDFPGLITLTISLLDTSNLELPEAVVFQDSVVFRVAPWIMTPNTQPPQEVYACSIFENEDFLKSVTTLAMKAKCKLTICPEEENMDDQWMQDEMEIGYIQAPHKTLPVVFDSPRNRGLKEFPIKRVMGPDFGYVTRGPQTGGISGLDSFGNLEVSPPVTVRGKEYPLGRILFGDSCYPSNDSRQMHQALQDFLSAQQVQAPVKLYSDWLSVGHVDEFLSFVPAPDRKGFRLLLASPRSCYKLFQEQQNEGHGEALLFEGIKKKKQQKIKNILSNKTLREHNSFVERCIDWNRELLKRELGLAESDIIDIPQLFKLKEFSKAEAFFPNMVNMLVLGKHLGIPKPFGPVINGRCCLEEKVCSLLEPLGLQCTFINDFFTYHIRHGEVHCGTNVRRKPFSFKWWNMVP

Row | SMILES | inhibition
1 | COc1cc(Cn2c(N)c(C(=O)NCc3ccco3)c3nc4ccccc4nc32)cc(OC)c1OC | -2.07%
2 | O=C(COc1ccc2ccccc2c1)N1CCN(Cc2ccncc2)CC1 | 3.09%
3 | CC(C)N(CC#CCC1(O)c2ccccc2-c2ccccc21)C(C)C | 2.13%
4 | Cc1ccc(N2C(=O)NC(=O)C(CCc3ccncc3)(Cc3cccc(Cl)c3Cl)C2=O)cc1 (stereo not given) | 1.57%
5 | CCOC(=O)c1c(N)n(Cc2ccccc2)c2nc3ccccc3nc12 | 42.1% (active)
6 | CC/C(=N\NC(=O)c1ccccc1O)c1c(O)n(Cc2ccccc2)c(=O)[nH]c1=O | -6.35%
7 | COc1ccc(CN2CCN(c3ccccc3F)CC2)c(OC)c1 | -6.62%
8 | COc1ccccc1C1=NCc2nnc(CSC)n2-c2ccc(Cl)cc21 | 21.5% (active)
9 | Cc1cccc(-n2c(O)c(C=NC34CN5CN(CN(C5)C3)C4)c(=O)[nH]c2=O)c1 | 6.25%
10 | CN1CCN(Cc2ccccc2C(F)(F)F)CC1 | 6.58%
